Activity calls are given as the source filed them. Unless noted, how the calls were made is not given here.

The subject of experiment [1] is Wnt5a (protein binding on small-molecule microarray). Briefly: small molecules binding Wnt5a protein – biophysical, small-molecule microarray, 635/667 nm fluorescence, primary screen (AID 1142).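 Further: fluorescence read at 667 nm with signal to noise per printed feature.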 The settings on record: 635 nm fluorescence, higher = more signal.
Experiment [2] can be described thus: ATP-based viability of Huh7 replicon cells – cell-based, CellTiter-Glo luminescence, basal, 48 h, cytotoxicity control for HCV replication inhibitor project, primary screen (AID 1143).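 Further: Huh7 hepatoma cells carrying a hepatitis C replication reporter with no stimulus; test concentration not given here.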 To be noted: higher = more signal, called active from +8 up or from −8 down. In general terms: In antiviral work, replicon cells carry a viral genome segment that copies itself.
Experiment [3] can be described thus: Pseudomonas biofilm growth suppression – PAO1 strain, BacTiter-Glo luminescence, LB-PBS, primary screen (AID 1144). The settings on record: P. aeruginosa PAO1 biofilm, 12 h, higher = more signal.
Experiment [4] is described as follows: basal CRE-LacZ reporter activity in PC12 – cell-based, unstimulated, primary screen (AID 1145). The settings on record: no forskolin, luminescence, 4.5 h, higher = more signal, called active from +8 up or from −8 down.
A short description of experiment [5]: forskolin-driven CRE-LacZ activity in PC12 – cell-based, CRE-LacZ reporter, forskolin-stimulated, primary screen (AID 1146).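 Further: PC12 cells with 6xCRE LacZ reporter stimulated by forskolin 10 µM; beta-galactosidase reporter signal reflecting CREB driven transcription.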 To be noted: luminescence, 4.5 h, higher = more signal, called active from +8 up or from −8 down.
In experiment [6] the target is Streptavidin (Streptomyces avidinii) (UniProt P22629). Briefly: compounds binding control protein streptavidin – biophysical, small-molecule microarray, 635/667 nm fluorescence, artefact control for SMM compound annotation, primary screen (AID 1147).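 Further: signal reflects streptavidin binding to arrayed compounds as a control protein.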 To be noted: higher = more signal.
Streptavidin (Streptomyces avidinii), sequence (P22629 whole entry, looked up): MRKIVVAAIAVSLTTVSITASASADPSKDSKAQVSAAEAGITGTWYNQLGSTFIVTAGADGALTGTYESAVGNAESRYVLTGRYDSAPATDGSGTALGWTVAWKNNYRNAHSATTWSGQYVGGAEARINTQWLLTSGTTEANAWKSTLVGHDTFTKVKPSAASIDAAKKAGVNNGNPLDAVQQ
The nature of experiment [7]: probe aInhba binding on compound microarray – biochemical, small-molecule microarray, 635/667 nm fluorescence, primary screen (AID 1148).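 Further: score merges 667nm spot fluorescence with signal-to-noise for antibody binding to printed compounds.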 To be noted: higher = more signal.
The target in experiment [8] is Torsin-1A (Homo sapiens) (UniProt O14656). Briefly: TOR1A wild-type binding on microarray – cell lysate, small-molecule microarray, lysate, 635/667 nm, primary screen (AID 1149). The settings on record: COS7 hTOR1A-WT lysate, 635 nm fluorescence, higher = more signal.
Torsin-1A (Homo sapiens), sequence (O14656 whole entry, looked up): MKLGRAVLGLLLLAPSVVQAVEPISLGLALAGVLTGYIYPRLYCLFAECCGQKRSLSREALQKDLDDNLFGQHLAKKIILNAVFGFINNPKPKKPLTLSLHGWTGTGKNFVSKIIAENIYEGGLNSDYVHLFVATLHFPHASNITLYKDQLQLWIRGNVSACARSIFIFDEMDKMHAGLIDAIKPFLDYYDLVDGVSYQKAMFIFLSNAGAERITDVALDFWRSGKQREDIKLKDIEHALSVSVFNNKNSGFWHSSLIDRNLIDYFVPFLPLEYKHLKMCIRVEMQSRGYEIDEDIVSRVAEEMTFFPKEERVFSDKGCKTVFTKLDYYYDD
The target is the same in experiment [9]. Briefly: torsin A mutant lysate binding on microarrays – cell lysate, small-molecule microarray, COS7 lysate, 635/667 nm fluorescence, primary screen (AID 1150).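 Further: score pools 667 nm emission and signal to noise measuring lysate protein binding.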 To be noted: COS7 hTOR1A mutant lysate, 635 nm fluorescence, higher = more signal.
Experiment [10] has as its system Sonic hedgehog protein (Shh). Briefly: Sonic hedgehog microarray binding compounds – biochemical, small-molecule microarray, 635/667 nm fluorescence, primary screen (AID 1151).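 Further: Shh protein binding to compounds spotted on small-molecule microarray slides; score combines spot fluorescence intensity with signal-to-noise across triplicate slides.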 The settings on record: 635 nm fluorescence, higher = more signal.
Experiment [11] in a line: optical density shifts of acrAB sulA E. coli – strain DRC41, OD650, 48 h, E. coli filamentation inducer project, primary screen (AID 1152).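 Further: E. coli MC1000 strain DRC41 lacking acrAB efflux pump and sulA.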 To be noted: higher = more signal, called active from +8 up or from −8 down.
Experiment [12] can be described thus: probe aLefty1 binding on compound microarray – biochemical, small-molecule microarray, 635/667 nm fluorescence, primary screen (AID 1153).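 Further: score merges spot fluorescence with signal-to-noise ratio from the scanned slide images.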 To be noted: higher = more signal.
Experiment [13] is described as follows: plasmodial surface anion channel blockers, osmotic lysis – cell-based, P. falciparum Indochina, OD700, 1 h, primary screen (AID 1154). To be noted: P. falciparum Indochina infected RBC osmotic lysis, higher = more signal, called active from +8 up or from −8 down.
Experiment [14] in a line: plasmodial surface anion channel blockers, osmotic lysis – cell-based, P. falciparum Indochina, OD700, 2 h, primary screen (AID 1155).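 Further: lysis reports solute entry through the parasite surface anion channel PSAC.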 The settings on record: P. falciparum Indochina infected erythrocytes, higher = more signal, called active from +8 up or from −8 down.
A short description of experiment [15]: changes in parasitized red cell lysis, either direction – P. falciparum Indochina, OD700, 3 h, PSAC antagonist project, primary screen (AID 1156). To be noted: P. falciparum-infected erythrocytes, osmotic lysis, higher = more signal, called active from +8 up or from −8 down.
Experiment [16] can be described thus: plasmodial surface anion channel blockers, osmotic lysis – cell-based, P. falciparum Indochina, OD700, 18 h, primary screen (AID 1157). The settings on record: P. falciparum Indochina infected erythrocytes, osmotic lysis OD700, 18 h; higher = more signal, called active from +8 up or from −8 down.
The nature of experiment [17]: S6 kinase pathway phospho-S6 level changes – cell-based, A549, cytoblot, luminescence, serum-stimulated, primary screen (AID 1158).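 Further: serum-stimulated A549 lung adenocarcinoma cells; signal is phosphorylated S6 detected by cytoblot immunostaining with HRP secondary.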 The settings on record: 5 h, higher = more signal.
Experiment [18] addresses NADPH oxidase 2 (Homo sapiens) (UniProt P04839). Briefly: compounds shifting NOX2 Amplex Red fluorescence – cell-based, HEK293-NOX2, PMA-stimulated, NOX inhibitor project, primary screen (AID 1159). Further: test concentration not given here. The settings on record: 45 min, higher = more signal, called active from +8 up or from −8 down.
The target of experiment [19] is NADPH oxidase 4 (Homo sapiens) (UniProt Q9NPH5). Briefly: compounds shifting NOX4 Amplex Red fluorescence – cell-based, HEK293-NOX4, tetracycline-induced, NOX inhibitor project, primary screen (AID 1160). The settings on record: HEK293-NOX4, Amplex Red H2O2 fluorescence, 45 min; higher = more signal, called active from +8 up or from −8 down.
NADPH oxidase 4 (Homo sapiens), sequence (Q9NPH5 whole entry, looked up): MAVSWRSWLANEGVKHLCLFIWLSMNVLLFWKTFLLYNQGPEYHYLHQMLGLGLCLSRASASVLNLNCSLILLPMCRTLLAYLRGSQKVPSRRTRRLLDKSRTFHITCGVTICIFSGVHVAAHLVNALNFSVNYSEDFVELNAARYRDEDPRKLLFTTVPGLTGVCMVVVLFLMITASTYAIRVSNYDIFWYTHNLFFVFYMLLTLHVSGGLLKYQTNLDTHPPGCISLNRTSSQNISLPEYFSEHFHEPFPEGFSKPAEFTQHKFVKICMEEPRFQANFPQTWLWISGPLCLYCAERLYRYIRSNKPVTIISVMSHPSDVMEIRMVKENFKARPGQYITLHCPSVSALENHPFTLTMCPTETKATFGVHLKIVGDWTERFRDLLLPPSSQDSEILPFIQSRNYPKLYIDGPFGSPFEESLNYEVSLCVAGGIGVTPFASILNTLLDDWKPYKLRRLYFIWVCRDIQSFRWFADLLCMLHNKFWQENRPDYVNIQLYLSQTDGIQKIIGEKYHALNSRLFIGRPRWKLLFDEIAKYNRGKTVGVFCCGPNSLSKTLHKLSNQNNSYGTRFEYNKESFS
Experiment [20] concerns the target NADPH oxidase 5 (Homo sapiens) (UniProt Q96PH1). Briefly: compounds shifting NOX5 Amplex Red fluorescence – cell-based, HEK293-NOX5, NOX inhibitor project, primary screen (AID 1161). To be noted: HEK293-NOX5, ionomycin, 45 min, higher = more signal.

NADPH oxidase 2 (Homo sapiens), sequence (P04839 whole entry, looked up): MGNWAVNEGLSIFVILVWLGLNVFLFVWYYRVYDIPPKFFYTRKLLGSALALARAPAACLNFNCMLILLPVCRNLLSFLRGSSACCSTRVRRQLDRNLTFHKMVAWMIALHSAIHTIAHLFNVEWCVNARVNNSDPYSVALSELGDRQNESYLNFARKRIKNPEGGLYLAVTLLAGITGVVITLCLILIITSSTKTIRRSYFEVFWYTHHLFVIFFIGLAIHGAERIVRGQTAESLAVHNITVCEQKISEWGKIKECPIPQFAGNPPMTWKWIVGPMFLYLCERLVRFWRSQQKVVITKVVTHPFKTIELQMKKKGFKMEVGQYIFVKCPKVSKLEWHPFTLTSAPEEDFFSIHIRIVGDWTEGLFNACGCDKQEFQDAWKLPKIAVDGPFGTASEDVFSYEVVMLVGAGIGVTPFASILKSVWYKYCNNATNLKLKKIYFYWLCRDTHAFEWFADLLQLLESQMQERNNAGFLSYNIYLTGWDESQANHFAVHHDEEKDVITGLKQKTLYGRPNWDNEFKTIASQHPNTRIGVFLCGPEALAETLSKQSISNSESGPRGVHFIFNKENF
NADPH oxidase 5 (Homo sapiens), sequence (Q96PH1 whole entry, looked up): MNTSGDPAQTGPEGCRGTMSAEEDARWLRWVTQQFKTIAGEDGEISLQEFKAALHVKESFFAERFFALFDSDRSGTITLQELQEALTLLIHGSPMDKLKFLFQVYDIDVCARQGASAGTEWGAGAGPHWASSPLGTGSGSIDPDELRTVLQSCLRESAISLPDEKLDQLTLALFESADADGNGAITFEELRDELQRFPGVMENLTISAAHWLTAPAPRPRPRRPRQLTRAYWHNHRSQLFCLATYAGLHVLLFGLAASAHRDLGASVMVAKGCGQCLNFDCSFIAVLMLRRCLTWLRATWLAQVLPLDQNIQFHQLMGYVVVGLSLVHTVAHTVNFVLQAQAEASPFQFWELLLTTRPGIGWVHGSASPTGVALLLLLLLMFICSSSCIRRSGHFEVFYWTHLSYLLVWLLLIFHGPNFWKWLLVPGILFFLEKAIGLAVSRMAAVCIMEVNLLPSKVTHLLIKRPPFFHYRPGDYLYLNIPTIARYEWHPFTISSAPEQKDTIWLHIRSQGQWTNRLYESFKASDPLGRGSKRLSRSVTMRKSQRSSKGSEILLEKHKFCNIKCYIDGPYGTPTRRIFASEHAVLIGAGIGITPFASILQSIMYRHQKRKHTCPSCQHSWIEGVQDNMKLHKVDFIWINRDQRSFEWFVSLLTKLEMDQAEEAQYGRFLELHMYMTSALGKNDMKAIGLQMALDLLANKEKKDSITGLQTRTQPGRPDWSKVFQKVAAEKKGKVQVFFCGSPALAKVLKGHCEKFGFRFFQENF

As for `COCCCNC(=O)[C@@]1(c2ccc([N+](=O)[O-])cc2)CC(=O)N(C2CCCCC2)[C@@H]1c1ccc(CO)cc1`, the composite z-score is -0.155 in experiment [1]; -0.826 in experiment [6]; -0.417 in [7]; 0.661 with Torsin-1A (Homo sapiens) [8]; -0.699 with Torsin-1A (Homo sapiens) [9]; -0.256 in experiment [10]. In experiment [12], the composite z-score was -0.602. The z-score is -1.72 (inactive) in experiment [2]; 0.0997 (inactive) in experiment [3]; -0.269 (inactive) in experiment [4]; 0.207 (inactive) in experiment [5]; 0.857 (inactive) in [11]; 1.93 (inactive) in experiment [13]. Besides, the z-score in [14] was 0.349 (inactive); in experiment [15], 1.76 (inactive); in experiment [16], 0.499 (inactive); in experiment [17], -0.203; in [18], 0.929 (inactive); in [19], 0.721 (inactive). In addition, in experiment [20], the z-score turned out to be 0.537.
Take `O=C(CS)NCCCCCCNC(=O)[C@@H]1C[C@@H]2C(=O)N[C@@H](Cc3ccccc3)C(=O)N2[C@@H]1c1ccc(O)cc1`: the composite z-score in experiment [1] was determined as 0.588; in experiment [6], 0.226; in [7], 0.0503; in the experiment with Torsin-1A (Homo sapiens) [8] it was 1.12; with Torsin-1A (Homo sapiens) [9], 1.14; in experiment [10] it was 1.86. Moreover, the composite z-score in [12] is 0.0273. Further, the z-score in experiment [2] was -0.345 (inactive); in [3] it was -0.75 (inactive); in experiment [4], -0.537 (inactive); in [5] it was -0.835 (inactive); in [11], 0.706 (inactive); in [13], 6.26 (inactive). The z-score in experiment [14] was 1.52 (inactive); in experiment [15], 4.5 (inactive); in [16] it was 0.595 (inactive); in [17] it was -0.113; in experiment [18], 1.48 (inactive); in experiment [19] it was 0.457 (inactive). The z-score in experiment [20] stood at 0.729.
Take `COc1cc(CO)cc(I)c1O[C@H]1C=C(C(=O)NCCO)C[C@@H](N(CC2CCCCC2)C(=O)c2cc3ccccc3oc2=O)[C@@H]1O`: the composite z-score in experiment [1] was 0.159; in [6] it was 0.745; in experiment [7] it was -0.0332; with Torsin-1A (Homo sapiens) [8] it was 0.0653; with Torsin-1A (Homo sapiens) [9], 0.0077; in experiment [10], 0.568. For the same molecule, the composite z-score in experiment [12] was -0.0969. In addition, the z-score in [2] was -0.0365 (inactive); in experiment [3], -0.143 (inactive); in [4], 1.13 (inactive); in [5], -1.27 (inactive); in [11], 2.01 (inactive); in experiment [13], 2.5 (inactive). For the same molecule, the z-score in [14] is 0.718 (inactive); in experiment [15], 1.18 (inactive); in experiment [16], 0.207 (inactive); in [17], -0.0608; in experiment [18], -0.289 (inactive); in experiment [19], 1.3 (inactive). In addition, in [20], the z-score stood at 0.647.
`COC(=O)[C@@]1(Cc2ccc(OC)cc2)[C@H]2c3cc(C(=O)N(C)C)n(CCc4ccc(OC)c(Br)c4)c3C[C@H]2CN1C(=O)c1ccccc1`: the composite z-score was 0.839 in experiment [1]; 1.95 in [6]; 0.993 in experiment [7]; -0.242 in the experiment with Torsin-1A (Homo sapiens) [8]; 0.733 in the experiment with Torsin-1A (Homo sapiens) [9]; 0.116 in experiment [10]. The molecule also had a composite z-score in experiment [12] of 1.61. For the same molecule, the z-score is -3.88 (inactive) in experiment [2]; 0.28 (inactive) in [3]; 0.39 (inactive) in [4]; 0.0318 (inactive) in experiment [5]; -1.52 (inactive) in experiment [11]; 3.73 (inactive) in experiment [13]. The z-score in experiment [14] was 1.39 (inactive); in [15], 0.307 (inactive); in [16], 1.35 (inactive); in experiment [17], -0.21; in experiment [18] it was -0.052 (inactive); in [19], 0.493 (inactive). The z-score in [20] is 0.527.

The values above are taken from PubChem BioAssay.
